Experiment [1] can be described thus: Cellular Toxicity (caspase-3) HepG2 (AID 654).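 Further: cells exposed to compound for 16 hours before reading; 0% = DMSO alone and 100% = caspase signal from 100 µM tamoxifen.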 Summed up:
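Caspase 3/7 activation is measured as a luminescence increase (aminoluciferin substrate) after 16 h compound exposure of human hepatocarcinoma HepG2 cells. AC50 values are Hill fits, scaled between DMSO baseline and 100 uM tamoxifen stimulation.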

Experiment [2] can be described thus: Cellular Toxicity (caspase-3) Jurkat (AID 655).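 Further: cells exposed to compound for 16 h at 37 °C before reading.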 A digest of the protocol: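 Caspase 3/7 activation is scored as increased luminescence in Jurkat cells cultured with compound for 16 hours in complete medium. AC50 values come from Hill fits of qHTS concentration-response data normalized to DMSO and 100 uM tamoxifen controls.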
Experiment [3] can be described thus: Cellular Toxicity (caspase-3) HUV-EC-C (AID 656). Summed up: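 Read-out: luminescence proportional to caspase 3/7 activity, measured 20 min after adding Caspase-Glo 3/7 reagent. Cells (HUV-EC-C) had received compound for 16 hr at 37°C. Increases relative to DMSO and 100 uM tamoxifen gave concentration-response AC50 values.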
Experiment [4] can be described thus: Cellular Toxicity (caspase-3) SHSY5Y (AID 657). Summed up:
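Cells plated and incubated 5 h at 37 °C, dosed over a concentration range, incubated 16 h, then given Caspase-Glo 3/7 reagent for 1 h at room temperature before luminescence reading. Staurosporine (10 uM) defined full stimulation.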

Experiment [5] in a line: Cellular Toxicity (caspase-3) BJ (AID 658).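 Further: 0% = DMSO basal and 100% = 10 µM staurosporine.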 As to conditions: Potency: caspase-3 activation. A digest of the protocol:
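qHTS, BJ fibroblasts, 1000 cells/well; 5 hr preincubation, 16 hr compound, 37 °C; Caspase-Glo 3/7 reagent, 1 hr RT; luminescence. DMSO = 0%, 10 uM staurosporine = 100%. Hill-equation AC50.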

Experiment [6] in a line: Cellular Toxicity (caspase-3) MRC-5 (AID 659).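 Further: 0% = DMSO basal and 100% = 10 µM staurosporine.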 A digest of the protocol: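 MRC-5 fibroblasts, 1500/well; 16 h cpd, 37 °C; Caspase-Glo 3/7, 1 h RT; lumi read. Norm: DMSO = 0%, 10 uM staurosporine = 100%. Hill-fit AC50 from qHTS conc-response.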
Experiment [7] is described as follows: Cellular Toxicity (caspase-3) Mesangial (AID 660).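 Further: cells exposed to compound for 16 h before the caspase read.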 Summed up:
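Caspase 3/7 activation measured by Caspase-Glo 3/7 luminescence (20 min, room temperature) following 16 h exposure of mesangial cells (1000/well); AC50 from Hill-equation fit, normalized to DMSO and 100 uM tamoxifen.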

Experiment [8] is described as follows: Cellular Toxicity (caspase-3) SK-N-SH (AID 661).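 Further: 0% = DMSO basal and 100% = 10 µM staurosporine.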 The note with it: SK-N-SH caspase-3 activation, qHTS; caspase-3 activation: at 91.7 µM (top of the series), DMSO as zero, staurosporine as full. Summed up:
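Caspase 3/7 activation was read by luminogenic substrate cleavage after 16 hour treatment of SK-N-SH cells. Signal was scaled between DMSO and 10 uM staurosporine, and concentration-response data were fitted with the Hill equation for AC50.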
On the technique in general: qHTS replaces the single test concentration by a dilution series.

The nature of experiment [9]: Cellular Toxicity (caspase-3) H-4-II-E (AID 663).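 Further: cells exposed to compound for 16 hr before readout.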 A digest of the protocol:
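H-4-II-E rat hepatoma, 1500 cells/well, 5 hr settle at 37 °C; compound 16 hr, 37 °C, complete medium; Caspase-Glo 3/7, 20 min RT; luminescence. DMSO = 0%, 100 uM tamoxifen = 100%; Hill-equation AC50.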

Experiment [10] in a line: Cellular Toxicity (caspase-3) Hek293 (AID 664).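 Further: cells exposed to compound for 16 h at 37 °C before readout.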 The note with it: HEK293 caspase-3 activation, DMSO = 0%, 100 µM tamoxifen = 100%; at 92.2 µM (top of the series). A digest of the protocol:
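Concentration-response qHTS: caspase 3/7 activation measured by luminescent aminoluciferin substrate cleavage after 16 h compound exposure of Hek 293 cells. AC50 from Hill equation, with DMSO as basal and 100 uM tamoxifen as 100%.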

A short description of experiment [11]: Cellular Toxicity (caspase-3) N2a (AID 665).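 Further: compound exposure lasted 16 h at 37 °C before readout.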 A digest of the protocol: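 Caspase-3/7 activation measured as luminescence from Caspase-Glo reagent (1 h, room temperature) after 16 h compound exposure of mouse N2a cells. AC50 values from Hill-equation concentration-response, scaled between DMSO and 10 uM staurosporine.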
Experiment [12] is described as follows: Cellular Toxicity (caspase-3) NIH 3T3 (AID 666).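 Further: caspase signal read after 16 h compound exposure; 0% = DMSO basal and 100% = 100 µM tamoxifen stimulation.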 Summed up:
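Caspase-Glo 3/7 luminescence reported caspase activation in 1000 NIH 3T3 cells/well after 16 h compound exposure at 37 C. DMSO set basal and 100 uM tamoxifen set 100% stimulation; concentration-response modeled with the Hill equation for AC50.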

Experiment [13] is described as follows: Cellular Toxicity (caspase-3) Renal Proximal Tubule (AID 667).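 Further: cells exposed to compound for 16 hours at 37 °C before detection; 0% = DMSO basal and 100% = 10 µM staurosporine.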 Summed up:
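In qHTS format, rat primary proximal tubule cells seeded at 1000 per well are exposed to compounds for 16 hours at 37 °C. An increase in Caspase-Glo 3/7 luminescence indicates caspase activation.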

The target in experiment [14] is 3',5'-cyclic-AMP phosphodiesterase 4B (Homo sapiens) (UniProt Q07343). Put plainly: qHTS Assay for Inhibitors of PDE-IV (AID 607; active means well fitted activation curve with a large enough effect in the main read-out, with a control signal flat, not every such curve was filed as active; further: % of control where 0% means no effect). A digest of the protocol: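 Live HEK293 cells with a modified cyclic nucleotide-gated (CNG) channel report intracellular cAMP via membrane-potential dye fluorescence (ex 535/em 590 nm). Endogenous PDE-IV was targeted. Compounds were tested at up to 22.9 uM final; RO 20-1724 100 uM served as control.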
3',5'-cyclic-AMP phosphodiesterase 4B (Homo sapiens), sequence (Q07343 whole entry, looked up): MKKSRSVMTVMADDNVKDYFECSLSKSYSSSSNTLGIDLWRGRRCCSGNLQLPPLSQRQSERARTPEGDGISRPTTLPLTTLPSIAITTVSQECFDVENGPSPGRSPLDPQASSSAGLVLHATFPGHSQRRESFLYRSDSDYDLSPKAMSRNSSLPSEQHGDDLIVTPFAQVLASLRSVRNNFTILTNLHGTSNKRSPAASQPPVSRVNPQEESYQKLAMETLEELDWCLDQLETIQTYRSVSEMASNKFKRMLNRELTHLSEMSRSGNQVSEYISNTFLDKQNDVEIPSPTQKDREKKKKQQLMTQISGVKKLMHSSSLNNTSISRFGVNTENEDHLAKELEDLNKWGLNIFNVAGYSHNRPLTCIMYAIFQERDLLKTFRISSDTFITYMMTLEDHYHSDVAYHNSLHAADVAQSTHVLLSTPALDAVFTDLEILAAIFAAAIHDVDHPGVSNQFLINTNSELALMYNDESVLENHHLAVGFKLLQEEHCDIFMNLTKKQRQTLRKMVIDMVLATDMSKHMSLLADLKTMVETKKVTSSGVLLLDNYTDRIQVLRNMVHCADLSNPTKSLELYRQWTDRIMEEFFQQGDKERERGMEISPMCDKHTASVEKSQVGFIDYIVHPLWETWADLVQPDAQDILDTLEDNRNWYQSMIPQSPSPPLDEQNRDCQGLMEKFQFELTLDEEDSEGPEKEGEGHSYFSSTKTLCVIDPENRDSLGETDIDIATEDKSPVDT

A short description of experiment [15]: Confirmation and Secondary Assay for Modulators of Hemoglobin Beta Chain Splicing at IVS2 654 locus (AID 910).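 Further: HeLa cells stably carrying EGFP split by mutant beta-globin IVS2-654 intron; % of control where 0% means no effect.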 A digest of the protocol:
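HeLa cells stably expressing EGFP interrupted by β-globin IVS2-654 intron, seeded overnight in Opti-MEM/2% FCS, then treated 2 days at 37 °C. Restored splicing read as total peak GFP intensity per well by laser scanning cytometry (488 nm excitation, 500–520 nm emission); 500 nM antisense PNA as control.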

In experiment [16] the target is Cytochrome P450 2C9 (Homo sapiens) (UniProt P11712). The experiment is described as follows: qHTS Assay for Inhibitors and Substrates of Cytochrome P450 2C9 (AID 883). Further: potency means the concentration at half of the fitted maximal effect; nearly all actives have a fitted effect of over 60% in size. A digest of the protocol:
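Human CYP2C9 (10nM) with Luciferin-H at 100uM (its KM) in 25mM KPO4; compound preincubated 10 min at 37C, then NADPH regeneration for 60 min at 37C. Luciferin read by luminescence after detection reagent; normalized to 57uM sulphaphenazole as full inhibition.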

Molecules are shown by their SMILES. Several values for one entry are separate records, joined by “and”; a condition that tells them apart may be missing. Identical values can stand only once. Values without a mark were called inactive. Records with an inconclusive call do not appear. Activity calls are given as the source filed them. Unless noted, the call rests on the fitted dose curve; in most records, active means well fitted curve in the direction sought with a large enough effect; inconclusive means small, poorly fitted or top-dose-only effect, or another doubt; inactive means no such curve, though single readings can be large; an effect the other way counts as inactive or inconclusive.

Cytochrome P450 2C9 (Homo sapiens), sequence (P11712 whole entry, looked up): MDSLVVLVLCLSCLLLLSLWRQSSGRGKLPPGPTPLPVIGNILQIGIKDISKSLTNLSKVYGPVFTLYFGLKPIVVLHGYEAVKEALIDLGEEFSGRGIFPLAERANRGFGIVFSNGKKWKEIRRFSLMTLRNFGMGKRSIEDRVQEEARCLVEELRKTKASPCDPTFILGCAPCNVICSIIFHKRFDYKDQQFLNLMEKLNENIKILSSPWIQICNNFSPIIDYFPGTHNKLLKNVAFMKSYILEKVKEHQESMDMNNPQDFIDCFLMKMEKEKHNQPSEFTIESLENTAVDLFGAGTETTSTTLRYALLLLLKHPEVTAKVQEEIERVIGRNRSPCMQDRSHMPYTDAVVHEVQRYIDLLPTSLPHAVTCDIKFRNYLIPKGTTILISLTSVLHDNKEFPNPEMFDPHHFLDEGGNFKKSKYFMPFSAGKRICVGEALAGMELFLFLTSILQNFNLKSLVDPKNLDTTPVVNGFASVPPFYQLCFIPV

Turning to `CC(C)O`, the outcome in experiment [1], in experiment [3], in experiment [6], in experiment [7], in experiment [9] and in experiment [11] was inactive. Further, the call in [12] and in experiment [13] was inactive. Further, the Potency result in [2], in experiment [4], in [5] and in experiment [8] was “inactive” throughout. Moreover, in [10], the caspase-3 activation was 1.95%.

Consider `COc1cc(S(C)=O)ccc1-c1nc2ncccc2[nH]1` (stereo unspecified), for which, in experiment [14], the result was inactive. Also, the Potency entry in [15] is “inactive”.

Consider `O=C(O)Cc1cc(I)c(Oc2ccc(O)c(I)c2)c(I)c1`, for which the result in experiment [14] was inactive. The Potency in experiment [16] was 5.01 µM (active).

In the case of `COC(=O)c1ccccc1O`, the compound was called inactive in [1], in [3], in [6], in experiment [7], in experiment [9] and in experiment [11]. Moreover, the result in experiment [12] and in [13] was inactive. The Potency entry in experiment [2], in experiment [4], in experiment [5] and in experiment [8] was “inactive” in each case. For the same compound, in [10], the caspase-3 activation is 0.0886%.

Regarding `C/C=C/C=C/C(=O)O`, the call in [1], in experiment [3], in experiment [6], in [7], in experiment [9] and in experiment [11] was inactive. Further, the outcome in experiment [12] and in experiment [13] was inactive. The Potency result in [2], in [4], in experiment [5] and in [8] was “inactive” in each case. Besides, the caspase-3 activation in [10] was -0.294%.

Regarding `CCCCC`, the result in [1], in [3], in [6], in [7], in experiment [9] and in experiment [11] was inactive. Also, the compound was classed as inactive in [12] and in experiment [13]. Moreover, the Potency entry in experiment [2], in experiment [4], in [5] and in experiment [8] was “inactive” throughout. Further, the caspase-3 activation in experiment [10] was 2.68%.

For the compound `OCC(O)CO`, the call in [1], in experiment [3], in experiment [6], in experiment [7], in [9] and in experiment [11] was inactive. Further, the result in [12] and in experiment [13] was inactive. For the same compound, the Potency entry in experiment [2], in experiment [4], in [5] and in [8] was “inactive” each time. In addition, the caspase-3 activation in experiment [10] is 3.75% and 1.59%.

Turning to `Cc1ncc(C[n+]2csc(CCO)c2C)c(N)n1`, the compound was classed as inactive in [14].

Consider `NCCN`, for which the outcome in [1], in [3], in experiment [6], in experiment [7], in [9] and in experiment [11] was inactive. For the same compound, the call in experiment [12] and in experiment [13] was inactive. The Potency result in [2], in [4], in [5] and in experiment [8] was “inactive” each time. Besides, in experiment [10], the caspase-3 activation was 0.975%.

In the case of `CC(C)(C)CC(C)(C)c1ccc(OCCO)cc1`, the outcome in [1], in [3], in experiment [6], in experiment [7], in experiment [9] and in experiment [11] was inactive. The outcome in [12] and in experiment [13] was inactive. Also, the Potency result in [2], in [4], in experiment [5] and in experiment [8] was “inactive” throughout. Also, the caspase-3 activation in experiment [10] was 5.17%.
